The results in this text go back to ChEMBL document CHEMBL1201862, “PubChem BioAssay data set” (2004).

The structures appear in SMILES notation. Hit rate of the full screen: of about 400,000 compounds, about 2,100 (0.53%) were called active. About 14% were inconclusive and are not listed. No rule for the calls is given here. This excerpt belongs to a sample that is enriched for actives.

Chain of Ataxin-2 (Homo sapiens) (Q99700 whole entry): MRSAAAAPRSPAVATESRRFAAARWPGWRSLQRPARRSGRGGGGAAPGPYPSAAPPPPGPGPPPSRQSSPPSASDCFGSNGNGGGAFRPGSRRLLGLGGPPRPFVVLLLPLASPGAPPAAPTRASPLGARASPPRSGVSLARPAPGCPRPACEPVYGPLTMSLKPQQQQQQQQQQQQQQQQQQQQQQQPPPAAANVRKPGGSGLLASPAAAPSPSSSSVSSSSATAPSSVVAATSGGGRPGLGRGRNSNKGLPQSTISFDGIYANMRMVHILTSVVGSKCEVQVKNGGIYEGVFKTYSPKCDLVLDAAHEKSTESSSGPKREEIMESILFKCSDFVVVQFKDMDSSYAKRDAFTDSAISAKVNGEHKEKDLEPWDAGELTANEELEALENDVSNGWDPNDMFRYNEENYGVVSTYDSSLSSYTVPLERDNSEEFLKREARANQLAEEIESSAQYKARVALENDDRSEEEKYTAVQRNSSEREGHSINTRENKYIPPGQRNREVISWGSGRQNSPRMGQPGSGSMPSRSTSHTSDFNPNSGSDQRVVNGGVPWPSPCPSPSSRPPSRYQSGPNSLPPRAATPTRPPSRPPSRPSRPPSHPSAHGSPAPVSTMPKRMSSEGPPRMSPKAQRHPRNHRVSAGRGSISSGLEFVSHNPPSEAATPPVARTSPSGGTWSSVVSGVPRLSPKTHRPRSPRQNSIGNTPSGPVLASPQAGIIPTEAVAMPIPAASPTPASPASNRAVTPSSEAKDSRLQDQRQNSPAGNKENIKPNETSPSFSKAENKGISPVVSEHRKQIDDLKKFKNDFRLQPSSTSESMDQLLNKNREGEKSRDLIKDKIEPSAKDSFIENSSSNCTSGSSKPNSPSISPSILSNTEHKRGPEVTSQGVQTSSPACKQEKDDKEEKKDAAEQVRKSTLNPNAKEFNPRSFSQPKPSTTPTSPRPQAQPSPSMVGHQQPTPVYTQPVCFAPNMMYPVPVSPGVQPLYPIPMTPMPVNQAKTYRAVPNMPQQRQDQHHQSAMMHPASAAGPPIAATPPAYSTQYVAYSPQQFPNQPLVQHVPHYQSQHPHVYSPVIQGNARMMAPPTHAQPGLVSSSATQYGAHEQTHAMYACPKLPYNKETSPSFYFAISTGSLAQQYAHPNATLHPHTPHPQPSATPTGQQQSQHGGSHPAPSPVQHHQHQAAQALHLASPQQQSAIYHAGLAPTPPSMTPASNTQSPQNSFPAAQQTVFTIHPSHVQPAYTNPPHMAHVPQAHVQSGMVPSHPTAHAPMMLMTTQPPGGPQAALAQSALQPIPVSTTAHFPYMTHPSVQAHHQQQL

This assay addresses Ataxin-2 (Homo sapiens) (UniProt Q99700). Description: qHTS for Inhibitors of ATXN expression. Type of assay: functional.
Consider `CC(=O)c1cnc(SCc2ccc(Cl)cc2)nc1C`, for which the Potency result was “inactive”.

Take `O=c1oc2cc(O)ccc2cc1-c1nc2ccccc2o1`: the Potency entry is “inactive”. The figure for `Cc1cc(N2CCN(C(=O)Oc3ccc([N+](=O)[O-])cc3)CC2)c2ccccc2n1` is 35.5 µM (active); for `CCOCCCN=C(S)N1CCCN(c2nc3cc(C)cc(C)c3cc2C#N)CC1` it is “inactive”; for `O=C(CCl)N1N=C(c2cccs2)CC1c1ccco1` (configuration not stated) it is 5.32 µM (active). For `CC(C)=CCC[C@H](C)C[C@@H]1Cc2nc(S)nc(O)c2[C@@H](c2ccc(F)cc2)O1` the value was 28.2 µM (active). The entry for `COc1ccccc1C1C2=C(CC(C)(C)CC2=O)N(CC(=O)O)C2=C1C(=O)CC(C)(C)C2` is “inactive”. In the case of `Cc1ccc(C(=O)COC(=O)c2cccc(NC(=O)c3ccc(Cl)cc3Cl)c2)cc1`, the Potency is 35.5 µM (active). The figure for `COC(=O)c1ccc(NC(=O)c2cccc(N3C(=O)C4C5C=CC(C6CC56)C4C3=O)c2)cc1` (configuration not stated) is 39.8 µM (active). For `CN(C)c1ccc(C=Cc2cnccn2)cc1` the value was “inactive”. For `Nc1nc(N)c2cc(CNc3ccc(Cl)c(Cl)c3)ccc2n1` the value was 11.2 µM (active); for `Cc1cccc(Cl)c1OCCCn1ccnc1`, “inactive”; for `COCCN(Cc1ccccc1)C(=O)c1ccc(C(=O)c2ccccc2)cc1`, “inactive”. Take `CCOC(=O)c1cc2c(=O)n3ccccc3nc2n(CCOC)/c1=N/C(=O)c1c(-c2c(F)cccc2Cl)noc1C`: the Potency entry is “inactive”.

For the molecule `O=[N+]([O-])c1cccc(NC(=S)N2CCOCC2)c1`, the Potency entry is “inactive”. The entry for `O=C(Cc1ccccc1)N/N=C/c1cc(Br)cc(Cl)c1O` is “inactive”. Regarding `COC(=O)c1cc(=O)n(-c2ccc(F)cc2)/c(=N/c2ccc(F)cc2)s1`, the Potency was 23.8 µM (active). With `CC(C)OC(=O)c1sc2nc(-c3ccccc3)ccc2c1N`, the Potency entry is “inactive”. For `O=Cc1ccc(O)c2ncccc12` the value was “inactive”.

As for `COc1ccc(C/C(C)=N/NC(=S)Nc2ccccc2)cc1`, the Potency was 35.5 µM (active). `CN(C)S(=O)(=O)c1ccc(Cl)c(NC(=O)COC(=O)CNS(=O)(=O)c2c(F)cccc2F)c1`: the Potency result is “inactive”. The figure for `Cc1oc2c(c1C(=O)c1ccccc1)C(=O)C(=O)c1ccccc1-2` is 3.98 µM (active); for `O=C(N/N=C/c1ccc(-c2ccc([N+](=O)[O-])cc2)o1)c1cccnc1` it is “inactive”; for `COc1ccc(Cl)cc1-c1n[nH]c(SCC(=O)NC2CC2)n1` it is “inactive”. The figure for `CC(C)(C)C(=O)/C(=C/c1ccncc1)n1cncn1` is 20 µM (active). For the molecule `O=C(CCl)Nc1cccc(S(=O)(=O)NC2=NCCC2)c1`, the Potency is 12.6 µM (active). The entry for `COC(=O)Cc1c(C)c2cc3c(c(C)c2oc1=O)OCN(CCc1ccc(F)cc1)C3` is “inactive”; for `Cc1c(-c2ccccc2)c(=O)oc2c(CN3CCN(C)CC3)c(O)ccc12` it is “inactive”; for `CCCCCn1c(CCNC(=O)c2cccc(C)c2)nc2ccccc21` it is 31.6 µM (active). For `COc1ccc(CCNC(=O)c2coc(=O)c(Br)c2)cc1` the value was 20 µM (active). In the case of `O=S(=O)(c1ccc(Cl)c(C(F)(F)F)c1)N1CCN(c2ccccn2)CC1`, the Potency entry is “inactive”. The entry for `CCOC(=O)c1cnc(-n2nc(C)cc2C)nc1Nc1ccc(O)cc1` is “inactive”; for `CCOC(=O)c1c(-c2ccc(C)o2)csc1NC(=S)NC(=O)N(C)C` it is 39.8 µM (active); for `O=c1oc2c(CN3CCCCC3)c(O)ccc2cc1-c1nc2ccccc2[nH]1` it is “inactive”. The entry for `Cc1cc(NC(=O)CNCC(c2ccccc2)N(C)C)c([N+](=O)[O-])cc1C` (configuration not stated) is “inactive”; for `CCN1CCSc2ccc(C(=O)NCc3ccccc3F)cc21` it is “inactive”; for `Cc1ccsc1C(=O)N1CCN(c2ccccn2)CC1` it is “inactive”. Consider `CCC[C@@H](CN[C@@H](CNC)[C@H](C)CC)NCC1CCC(C(C)(C)C)CC1` (some centres not stated), for which the Potency is 35.5 µM (active). For `CC1(C)CC2CC(C)(CN2C(S)=Nc2ccccc2)C1` (configuration not stated) the value was “inactive”; for `O=C(NCC1CCCCC1)c1ccc(Cl)c(S(=O)(=O)N2CCOCC2)c1`, “inactive”; for `Cc1ccc(NC(=O)c2cccc(Oc3ccc([N+](=O)[O-])cc3)c2)c(C(=O)O)c1`, “inactive”. For the molecule `O=C(N/N=C/c1cn(CCOc2ccccc2)c2ccccc12)c1ccncc1`, the Potency entry was “inactive”. The entry for `CC(C)c1ccc(C(=O)N2CCN(c3cnn(C)c(=O)c3Cl)CC2)cc1` is “inactive”. The entry for `COc1ccc2c(c1)CCc1cn3nc(C)cc3nc1-2` is “inactive”; for `Cc1ccc2nc(C3CCCCC3)c(Cc3cccc(Cl)c3)n2c1` it is 39.8 µM (active).

Turning to `CCOc1ccc(-c2oc3ccc(C)cc3c(=O)c2O)cc1`, the Potency result was “inactive”. The entry for `COc1ccc(-c2c(C)c3ccc(O)cc3oc2=O)cc1OC` is “inactive”. The entry for `CCN(CC)C(=O)COc1ccc(/C=C(\C#N)S(=O)(=O)c2ccccc2)cc1OC` is “inactive”. The entry for `CCc1cc(=O)oc2c(C)c(O)c(CN(C)C)cc12` is “inactive”; for `Cc1ccc(S(=O)(=O)c2cc3ccc(O)cc3oc2=O)cc1C` it is “inactive”; for `Cc1cc(/C=C(/C#N)c2nc3ccccc3[nH]2)c(C)n1-c1ccccc1C(=O)O` it is “inactive”. As to `Cn1c2ccccc2c(=O)c2ccc(Cl)cc21`, the Potency entry was “inactive”. For `CCOC1=C2CN(S(=O)(=O)c3ccc(C)cc3)[C@H](c3cccc4ccccc34)C[C@H]2C(C#N)(C#N)C(C#N)(C#N)C1` the value was 12.6 µM (active). For `COc1ccc(CNc2nc3ccccc3n2C(C)C)cc1` the value was “inactive”. The entry for `CCCOc1ccc(CCC(=O)N/N=C/c2ccco2)cc1` is “inactive”.

Regarding `CCCCn1c(OC(=S)N(CC)CC)cc(C)nc1=S`, the Potency is 35.5 µM (active). For `C#CCOCCOCCOCCNc1nc(N2CCOCC2)nc(N2CCN(C(=O)[C@H]([C@@H](C)CC)n3cc([C@@H](N)Cc4ccc(O)cc4)nn3)CC2)n1` the value was 35.5 µM (active).
